Measurements as given in the supplement of paper PMC8975748.
± gives the standard deviation of the averaged measurements.

What was measured:
[1] = system: Saccharomyces cerevisiae BY4741 SeMeCo community; test: z-score of prototroph abundance vs DMSO median; higher = larger share of this subpopulation than in DMSO controls; details: 10 µM; 24 h; SM minimal medium; subpopulation (auxotrophy): Prototroph
Procedure, shortened: (§1)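 A community of Saccharomyces cerevisiae BY4741 was built from four plasmids that each restored one auxotrophy and encoded a distinct fluorescent protein. Pre-grown overnight to OD600 1.0 and diluted to 0.3, it was dispensed at 70 µl into 384-well plates acoustically predosed with library drugs for a final 10 µM, and grown 24 h in minimal SM medium. Cells were then paraformaldehyde-fixed and imaged by automated confocal microscopy. Thresholds and autofluorescence correction came from single-auxotroph fluorescent strains, and each subpopulation's abundance was scored as a z-score relative to the vehicle-well median.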

[2] = system: Saccharomyces cerevisiae BY4741 SeMeCo community; test: z-score of subpopulation abundance vs DMSO median, subpopulation auxotrophic for L; higher = larger share of this subpopulation than in DMSO controls; details: 10 µM; 24 h; SM minimal medium; subpopulation (auxotrophy): L
Procedure, shortened: as §1

[3] = system: Saccharomyces cerevisiae BY4741 SeMeCo community; test: z-score of subpopulation abundance vs DMSO median, subpopulation auxotrophic for H; higher = larger share of this subpopulation than in DMSO controls; details: 10 µM; 24 h; SM minimal medium; subpopulation (auxotrophy): H
Procedure, shortened: as §1

[4] = system: Saccharomyces cerevisiae BY4741 SeMeCo community; test: z-score of subpopulation abundance vs DMSO median, subpopulation auxotrophic for LU; higher = larger share of this subpopulation than in DMSO controls; details: 10 µM; 24 h; SM minimal medium; subpopulation (auxotrophy): LU
Procedure, shortened: as §1

[5] = system: Saccharomyces cerevisiae BY4741 SeMeCo community; test: z-score of subpopulation abundance vs DMSO median, subpopulation auxotrophic for LM; higher = larger share of this subpopulation than in DMSO controls; details: 10 µM; 24 h; SM minimal medium; subpopulation (auxotrophy): LM
Procedure, shortened: as §1

[6] = system: Saccharomyces cerevisiae BY4741 SeMeCo community; test: z-score of subpopulation abundance vs DMSO median, subpopulation auxotrophic for HM; higher = larger share of this subpopulation than in DMSO controls; details: 10 µM; 24 h; SM minimal medium; subpopulation (auxotrophy): HM
Procedure, shortened: as §1

[7] = system: Saccharomyces cerevisiae BY4741 SeMeCo community; test: z-score of subpopulation abundance vs DMSO median, subpopulation auxotrophic for HU; higher = larger share of this subpopulation than in DMSO controls; details: 10 µM; 24 h; SM minimal medium; subpopulation (auxotrophy): HU
Procedure, shortened: as §1

[8] = system: Saccharomyces cerevisiae BY4741 SeMeCo community; test: z-score of subpopulation abundance vs DMSO median, subpopulation auxotrophic for UM; higher = larger share of this subpopulation than in DMSO controls; details: 10 µM; 24 h; SM minimal medium; subpopulation (auxotrophy): UM
Procedure, shortened: as §1

[9] = system: Saccharomyces cerevisiae BY4741 SeMeCo community; test: z-score of subpopulation abundance vs DMSO median, subpopulation auxotrophic for HL; higher = larger share of this subpopulation than in DMSO controls; details: 10 µM; 24 h; SM minimal medium; subpopulation (auxotrophy): HL
Procedure, shortened: as §1

[10] = system: Saccharomyces cerevisiae BY4741 SeMeCo community; test: z-score of subpopulation abundance vs DMSO median, subpopulation auxotrophic for HLU; higher = larger share of this subpopulation than in DMSO controls; details: 10 µM; 24 h; SM minimal medium; subpopulation (auxotrophy): HLU
Procedure, shortened: as §1

[11] = system: Saccharomyces cerevisiae BY4741 SeMeCo community; test: z-score of subpopulation abundance vs DMSO median, subpopulation auxotrophic for HUM; higher = larger share of this subpopulation than in DMSO controls; details: 10 µM; 24 h; SM minimal medium; subpopulation (auxotrophy): HUM
Procedure, shortened: as §1

[12] = system: Saccharomyces cerevisiae BY4741 SeMeCo community; test: z-score of subpopulation abundance vs DMSO median, subpopulation auxotrophic for LUM; higher = larger share of this subpopulation than in DMSO controls; details: 10 µM; 24 h; SM minimal medium; subpopulation (auxotrophy): LUM
Procedure, shortened: as §1

[13] = system: Saccharomyces cerevisiae BY4741 SeMeCo community; test: mean cell size (pixel area) (pixels); higher = larger cells; details: 10 µM; 24 h; SM minimal medium
Procedure, shortened: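 A fluorescent Saccharomyces cerevisiae BY4741 community carrying four plasmids was used, with each plasmid complementing one auxotrophy and bearing a fluorescent marker. An overnight preculture at OD600 = 1.0 was diluted to OD600 = 0.3, and 70 µl went into 384-well plates acoustically predosed with drug (final 10 µM) in SM medium for 24 h. After paraformaldehyde fixation, cells were imaged by automated confocal microscopy and analysed in Harmony, giving the mean cell pixel area per well. Each value is the average of 3 replicates. Same SeMeCo high-content imaging drug screen: Selleck FDA-approved drugs at 10 µM, 24 h in SM medium, 384-well plates, 3 replicates.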

[14] = system: Saccharomyces cerevisiae BY4741 SeMeCo community; test: z-score of subpopulation abundance vs DMSO median, subpopulation auxotrophic for U; higher = larger share of this subpopulation than in DMSO controls; details: 10 µM; 24 h; SM minimal medium; subpopulation (auxotrophy): U
Procedure, shortened: as §1

[15] = system: Saccharomyces cerevisiae BY4741 SeMeCo community; test: z-score of subpopulation abundance vs DMSO median, subpopulation auxotrophic for HLUM; higher = larger share of this subpopulation than in DMSO controls; details: 10 µM; 24 h; SM minimal medium; subpopulation (auxotrophy): HLUM
Procedure, shortened: as §1

[16] = system: Saccharomyces cerevisiae BY4741 SeMeCo community; test: z-score of subpopulation abundance vs DMSO median, subpopulation auxotrophic for HLM; higher = larger share of this subpopulation than in DMSO controls; details: 10 µM; 24 h; SM minimal medium; subpopulation (auxotrophy): HLM
Procedure, shortened: as §1

Row | SMILES | z-score of prototroph abundance [1] | z-score of subpopulation abundance [2] | z-score of subpopulation abundance [3] | z-score of subpopulation abundance [4] | z-score of subpopulation abundance [5] | z-score of subpopulation abundance [6] | z-score of subpopulation abundance [7] | z-score of subpopulation abundance [8] | z-score of subpopulation abundance [9] | z-score of subpopulation abundance [10] | z-score of subpopulation abundance [11] | z-score of subpopulation abundance [12] | mean cell size [13] | z-score of subpopulation abundance [14] | z-score of subpopulation abundance [15] | z-score of subpopulation abundance [16]
1 | CC(c1cc2ccccc2s1)N(O)C(N)=O (stereo not given) [Zileuton] | 0.05 | 0.85 | -0.65 | 0.65 | 0.16 | -0.32 | -0.39 | 0.34 | -0.17 | 0.44 | -0.33 | 0.12 | – | – | – | –
2 | Cc1nnc(SCC2=C(C(=O)O)N3C(=O)[C@@H](NC(=O)Cn4cnnn4)[C@H]3SC2)s1 [Cefazolin Sodium] | -1.09 | 0 | 1.95 | 1.43 | 0.26 | – | 2.2 | 0.25 | – | 0.52 | 0.08 | 0.5 | 12.24 ± 0.096 | 0.46 | -0.81 | –
3 | CC/C(=C(/CC)c1ccc(O)cc1)c1ccc(O)cc1 [Diethylstilbestrol] | 1.5 | – | – | -1.48 | – | -0.17 | -1.29 | -1.59 | -0.25 | -1.06 | -1.46 | -1.01 | 12.85 ± 0.035 | -1.17 | -1.31 | –
4 | COc1cccc(-c2c(C)n(Cc3c(F)cccc3C(F)(F)F)c(=O)n(C[C@H](NCCCC(=O)O)c3ccccc3)c2=O)c1F [Elagolix Sodium] | 0.61 | – | – | -0.52 | – | -0.13 | 0.74 | -0.27 | 0.13 | -0.37 | 0.12 | -0.77 | 12.5 ± 0.27 | 0.24 | -0.29 | -0.27
